Experimental data reported in the supplement of paper PMC11732987, “Enantioselective OTUD7B fragment discovery through chemoproteomics screening and high-throughput optimisation” (Communications Chemistry, 2025).

Experiments:
Test in all cases: log2 ratio of Biotin-Ahx-Ub-VS probe labelling (fragment/DMSO); higher = less target engagement (more negative = stronger competition), active = hit call of the paper (q ≤ 0.05, log2 ratio ≤ -1)
Conditions in all cases: compound concentration: 200 uM; treatment time: 3 h
USP34 = USP34 (UniProt Q70CQ2)
Chain of USP34 (Q70CQ2 whole entry, the tested form may be a part): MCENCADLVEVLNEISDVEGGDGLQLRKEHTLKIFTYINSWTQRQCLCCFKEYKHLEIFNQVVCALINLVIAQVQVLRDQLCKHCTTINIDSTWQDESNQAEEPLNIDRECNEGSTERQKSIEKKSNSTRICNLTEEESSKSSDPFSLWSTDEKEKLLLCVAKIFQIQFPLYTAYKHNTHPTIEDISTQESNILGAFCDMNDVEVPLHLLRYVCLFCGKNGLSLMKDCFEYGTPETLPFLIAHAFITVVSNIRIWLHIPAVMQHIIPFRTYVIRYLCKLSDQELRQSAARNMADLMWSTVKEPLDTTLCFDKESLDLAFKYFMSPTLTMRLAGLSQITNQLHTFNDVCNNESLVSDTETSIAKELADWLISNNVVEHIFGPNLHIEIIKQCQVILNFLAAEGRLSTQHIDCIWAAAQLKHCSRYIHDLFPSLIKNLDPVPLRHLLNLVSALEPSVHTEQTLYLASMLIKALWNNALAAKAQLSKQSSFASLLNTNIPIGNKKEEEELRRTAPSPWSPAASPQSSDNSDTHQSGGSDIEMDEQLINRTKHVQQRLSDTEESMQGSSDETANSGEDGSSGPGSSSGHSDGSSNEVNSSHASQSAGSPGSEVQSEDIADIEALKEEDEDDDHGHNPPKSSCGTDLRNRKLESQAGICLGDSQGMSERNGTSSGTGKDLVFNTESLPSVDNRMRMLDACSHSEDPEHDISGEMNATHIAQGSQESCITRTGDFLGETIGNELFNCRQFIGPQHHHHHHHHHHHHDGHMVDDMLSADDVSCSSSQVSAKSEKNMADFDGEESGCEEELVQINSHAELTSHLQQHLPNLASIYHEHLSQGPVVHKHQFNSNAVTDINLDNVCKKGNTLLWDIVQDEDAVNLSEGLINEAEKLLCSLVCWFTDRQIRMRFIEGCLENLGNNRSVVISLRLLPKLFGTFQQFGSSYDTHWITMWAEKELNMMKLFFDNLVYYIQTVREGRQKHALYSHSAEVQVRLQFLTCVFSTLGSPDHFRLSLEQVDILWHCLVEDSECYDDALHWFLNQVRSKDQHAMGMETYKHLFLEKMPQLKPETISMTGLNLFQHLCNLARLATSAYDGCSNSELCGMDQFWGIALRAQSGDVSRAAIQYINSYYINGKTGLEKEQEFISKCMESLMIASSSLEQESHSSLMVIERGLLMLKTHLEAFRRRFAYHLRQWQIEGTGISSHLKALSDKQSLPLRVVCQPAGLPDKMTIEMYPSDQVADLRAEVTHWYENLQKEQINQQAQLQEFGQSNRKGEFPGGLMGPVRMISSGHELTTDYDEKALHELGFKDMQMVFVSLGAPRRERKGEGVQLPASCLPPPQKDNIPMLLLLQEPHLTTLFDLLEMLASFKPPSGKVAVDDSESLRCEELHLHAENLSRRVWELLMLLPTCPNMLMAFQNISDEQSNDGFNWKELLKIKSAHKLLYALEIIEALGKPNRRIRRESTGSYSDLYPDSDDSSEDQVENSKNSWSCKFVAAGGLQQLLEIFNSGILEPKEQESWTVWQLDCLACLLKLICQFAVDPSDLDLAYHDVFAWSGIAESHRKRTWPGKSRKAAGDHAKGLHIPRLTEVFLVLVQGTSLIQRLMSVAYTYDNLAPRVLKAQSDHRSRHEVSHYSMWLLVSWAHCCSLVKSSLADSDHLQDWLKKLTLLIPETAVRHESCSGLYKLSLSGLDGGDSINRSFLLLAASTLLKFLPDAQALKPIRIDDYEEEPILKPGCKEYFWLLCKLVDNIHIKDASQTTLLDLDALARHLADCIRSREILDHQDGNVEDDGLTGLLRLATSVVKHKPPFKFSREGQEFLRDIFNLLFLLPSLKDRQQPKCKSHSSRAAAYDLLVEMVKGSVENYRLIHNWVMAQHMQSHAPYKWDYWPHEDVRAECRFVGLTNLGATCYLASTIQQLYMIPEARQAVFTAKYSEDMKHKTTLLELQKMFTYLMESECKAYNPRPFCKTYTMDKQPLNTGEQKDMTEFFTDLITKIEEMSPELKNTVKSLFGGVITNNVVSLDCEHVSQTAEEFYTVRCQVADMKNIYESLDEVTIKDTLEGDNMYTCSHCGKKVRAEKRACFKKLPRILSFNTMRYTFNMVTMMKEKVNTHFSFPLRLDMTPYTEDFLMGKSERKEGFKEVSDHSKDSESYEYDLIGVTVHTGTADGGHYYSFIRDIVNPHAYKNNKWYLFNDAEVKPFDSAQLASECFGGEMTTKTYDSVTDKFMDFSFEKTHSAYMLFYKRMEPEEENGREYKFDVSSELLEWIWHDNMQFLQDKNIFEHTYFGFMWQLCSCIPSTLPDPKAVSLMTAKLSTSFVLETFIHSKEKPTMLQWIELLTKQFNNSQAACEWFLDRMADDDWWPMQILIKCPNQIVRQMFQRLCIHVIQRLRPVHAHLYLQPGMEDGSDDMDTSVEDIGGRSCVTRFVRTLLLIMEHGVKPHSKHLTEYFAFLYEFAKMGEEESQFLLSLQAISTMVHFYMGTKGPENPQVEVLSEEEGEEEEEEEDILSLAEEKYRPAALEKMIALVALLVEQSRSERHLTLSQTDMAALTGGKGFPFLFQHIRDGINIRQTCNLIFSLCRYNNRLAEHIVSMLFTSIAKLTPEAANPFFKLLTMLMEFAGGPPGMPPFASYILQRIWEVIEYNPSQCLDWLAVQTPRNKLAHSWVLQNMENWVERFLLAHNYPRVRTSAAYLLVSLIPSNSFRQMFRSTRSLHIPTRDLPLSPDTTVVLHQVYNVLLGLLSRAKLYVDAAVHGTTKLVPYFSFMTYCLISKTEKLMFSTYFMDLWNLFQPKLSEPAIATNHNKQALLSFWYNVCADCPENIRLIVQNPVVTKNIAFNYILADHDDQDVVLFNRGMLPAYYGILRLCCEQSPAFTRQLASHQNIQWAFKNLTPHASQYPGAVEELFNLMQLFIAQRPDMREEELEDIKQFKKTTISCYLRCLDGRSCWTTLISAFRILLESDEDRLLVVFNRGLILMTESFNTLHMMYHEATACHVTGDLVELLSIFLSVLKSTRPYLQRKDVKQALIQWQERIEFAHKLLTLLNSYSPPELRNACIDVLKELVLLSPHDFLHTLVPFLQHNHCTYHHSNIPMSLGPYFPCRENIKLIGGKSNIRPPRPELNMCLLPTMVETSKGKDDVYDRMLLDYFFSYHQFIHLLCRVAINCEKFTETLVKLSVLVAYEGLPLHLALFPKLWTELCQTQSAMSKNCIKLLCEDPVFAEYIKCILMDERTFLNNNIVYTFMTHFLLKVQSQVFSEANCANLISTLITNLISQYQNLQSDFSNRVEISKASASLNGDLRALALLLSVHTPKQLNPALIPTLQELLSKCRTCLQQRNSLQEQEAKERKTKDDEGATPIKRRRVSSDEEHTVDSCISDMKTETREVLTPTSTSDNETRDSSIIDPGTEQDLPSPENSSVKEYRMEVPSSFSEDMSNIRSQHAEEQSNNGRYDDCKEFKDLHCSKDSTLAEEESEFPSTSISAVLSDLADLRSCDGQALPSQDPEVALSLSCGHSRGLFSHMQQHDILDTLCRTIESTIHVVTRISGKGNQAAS
Summary of the method: (§1)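 Fragment (200 µM) or vehicle was incubated for 3 h with triplicate HEK293T lysate samples of 495 µg, which were then treated with Biotin-Ahx-Ub-VS at 0.5 µM final for 1 h. Labelled DUBs were enriched on NeutrAvidin, digested with LysC and trypsin, and analysed by diaPASEF LC-MS/MS. Values are average log2 fragment/vehicle ratios from an unpaired t-test on global-median-normalised Spectronaut label-free quantities, using proteins with ≥2 unique peptides.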

USP36 = target: T1, USP36 (UniProt Q9P275)
T1 sequence (whole entry): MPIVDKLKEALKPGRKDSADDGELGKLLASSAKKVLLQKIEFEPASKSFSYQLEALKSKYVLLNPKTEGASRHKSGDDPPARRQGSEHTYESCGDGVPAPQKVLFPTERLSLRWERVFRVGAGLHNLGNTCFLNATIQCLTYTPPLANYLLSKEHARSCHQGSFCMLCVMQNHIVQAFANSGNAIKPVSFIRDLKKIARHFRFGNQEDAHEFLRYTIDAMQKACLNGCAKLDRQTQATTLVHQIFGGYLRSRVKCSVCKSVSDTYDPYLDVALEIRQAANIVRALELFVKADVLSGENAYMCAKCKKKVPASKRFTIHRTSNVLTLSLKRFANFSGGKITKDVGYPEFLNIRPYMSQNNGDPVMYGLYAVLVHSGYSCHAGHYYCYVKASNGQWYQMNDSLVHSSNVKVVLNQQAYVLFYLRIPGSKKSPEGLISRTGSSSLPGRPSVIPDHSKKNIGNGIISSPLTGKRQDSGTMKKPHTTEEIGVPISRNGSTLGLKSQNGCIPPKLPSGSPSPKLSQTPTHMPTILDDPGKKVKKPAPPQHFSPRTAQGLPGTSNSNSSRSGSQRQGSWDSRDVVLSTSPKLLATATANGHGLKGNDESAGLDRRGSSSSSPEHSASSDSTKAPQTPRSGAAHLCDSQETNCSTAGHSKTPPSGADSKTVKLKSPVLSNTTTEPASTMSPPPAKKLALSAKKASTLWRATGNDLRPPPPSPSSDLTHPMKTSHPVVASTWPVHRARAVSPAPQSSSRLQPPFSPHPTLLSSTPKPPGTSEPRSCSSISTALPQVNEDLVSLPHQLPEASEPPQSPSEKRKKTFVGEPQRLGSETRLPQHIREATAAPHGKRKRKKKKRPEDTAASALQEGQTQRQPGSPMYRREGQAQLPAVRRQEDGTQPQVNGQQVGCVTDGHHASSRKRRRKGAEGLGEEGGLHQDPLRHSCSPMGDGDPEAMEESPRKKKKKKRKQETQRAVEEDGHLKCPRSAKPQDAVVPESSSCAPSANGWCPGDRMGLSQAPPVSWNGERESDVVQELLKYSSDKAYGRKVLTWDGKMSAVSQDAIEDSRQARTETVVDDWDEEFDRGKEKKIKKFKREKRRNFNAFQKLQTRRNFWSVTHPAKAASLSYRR
Summary of the method: as §1

USP38 = target: T2, USP38 (UniProt Q8NB14)
T2 sequence (whole entry): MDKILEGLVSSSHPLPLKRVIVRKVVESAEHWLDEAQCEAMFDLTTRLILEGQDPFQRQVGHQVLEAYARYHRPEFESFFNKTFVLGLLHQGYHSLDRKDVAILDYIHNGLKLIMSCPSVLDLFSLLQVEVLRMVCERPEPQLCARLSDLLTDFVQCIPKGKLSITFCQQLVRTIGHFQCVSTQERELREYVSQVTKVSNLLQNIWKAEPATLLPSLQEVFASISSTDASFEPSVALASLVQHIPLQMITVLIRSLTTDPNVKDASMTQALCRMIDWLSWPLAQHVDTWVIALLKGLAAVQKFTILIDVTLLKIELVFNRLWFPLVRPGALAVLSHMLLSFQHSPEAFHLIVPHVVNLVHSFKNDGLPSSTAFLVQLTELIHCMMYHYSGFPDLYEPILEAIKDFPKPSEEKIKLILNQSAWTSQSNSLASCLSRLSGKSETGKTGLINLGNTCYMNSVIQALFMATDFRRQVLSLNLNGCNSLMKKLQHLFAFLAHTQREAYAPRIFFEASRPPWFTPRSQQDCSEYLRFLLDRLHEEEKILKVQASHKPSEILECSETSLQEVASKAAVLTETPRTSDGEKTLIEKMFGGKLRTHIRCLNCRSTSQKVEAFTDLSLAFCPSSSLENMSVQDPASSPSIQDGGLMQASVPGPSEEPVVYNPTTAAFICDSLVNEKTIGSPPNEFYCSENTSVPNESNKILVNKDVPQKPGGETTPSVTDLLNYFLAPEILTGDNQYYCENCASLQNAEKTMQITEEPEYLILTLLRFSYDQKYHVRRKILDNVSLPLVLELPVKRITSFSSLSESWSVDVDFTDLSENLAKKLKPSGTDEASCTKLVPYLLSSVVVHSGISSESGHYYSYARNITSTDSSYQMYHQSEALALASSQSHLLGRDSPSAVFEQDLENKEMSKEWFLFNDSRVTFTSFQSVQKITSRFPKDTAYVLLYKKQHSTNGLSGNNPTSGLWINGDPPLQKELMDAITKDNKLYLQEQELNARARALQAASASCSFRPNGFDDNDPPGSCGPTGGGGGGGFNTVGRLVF
Summary of the method: as §1

USP39 = target: T3, USP39 (UniProt Q53GS9)
T3 sequence (whole entry): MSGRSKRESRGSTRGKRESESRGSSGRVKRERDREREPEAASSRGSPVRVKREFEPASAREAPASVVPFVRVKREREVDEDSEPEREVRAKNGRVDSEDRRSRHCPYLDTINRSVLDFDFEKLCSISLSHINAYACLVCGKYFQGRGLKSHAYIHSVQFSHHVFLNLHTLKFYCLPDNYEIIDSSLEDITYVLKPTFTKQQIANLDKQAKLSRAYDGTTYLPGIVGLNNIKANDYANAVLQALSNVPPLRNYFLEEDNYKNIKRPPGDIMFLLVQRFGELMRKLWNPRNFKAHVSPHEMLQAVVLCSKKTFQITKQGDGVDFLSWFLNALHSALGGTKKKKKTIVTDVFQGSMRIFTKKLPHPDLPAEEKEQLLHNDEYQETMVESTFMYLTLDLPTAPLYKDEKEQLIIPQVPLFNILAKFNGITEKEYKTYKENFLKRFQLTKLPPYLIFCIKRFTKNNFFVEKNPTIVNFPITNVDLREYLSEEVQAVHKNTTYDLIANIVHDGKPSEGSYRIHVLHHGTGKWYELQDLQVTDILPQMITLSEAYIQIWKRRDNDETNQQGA
Summary of the method: as §1

USP4 = target: T4, USP4 (UniProt Q13107)
T4 sequence (whole entry): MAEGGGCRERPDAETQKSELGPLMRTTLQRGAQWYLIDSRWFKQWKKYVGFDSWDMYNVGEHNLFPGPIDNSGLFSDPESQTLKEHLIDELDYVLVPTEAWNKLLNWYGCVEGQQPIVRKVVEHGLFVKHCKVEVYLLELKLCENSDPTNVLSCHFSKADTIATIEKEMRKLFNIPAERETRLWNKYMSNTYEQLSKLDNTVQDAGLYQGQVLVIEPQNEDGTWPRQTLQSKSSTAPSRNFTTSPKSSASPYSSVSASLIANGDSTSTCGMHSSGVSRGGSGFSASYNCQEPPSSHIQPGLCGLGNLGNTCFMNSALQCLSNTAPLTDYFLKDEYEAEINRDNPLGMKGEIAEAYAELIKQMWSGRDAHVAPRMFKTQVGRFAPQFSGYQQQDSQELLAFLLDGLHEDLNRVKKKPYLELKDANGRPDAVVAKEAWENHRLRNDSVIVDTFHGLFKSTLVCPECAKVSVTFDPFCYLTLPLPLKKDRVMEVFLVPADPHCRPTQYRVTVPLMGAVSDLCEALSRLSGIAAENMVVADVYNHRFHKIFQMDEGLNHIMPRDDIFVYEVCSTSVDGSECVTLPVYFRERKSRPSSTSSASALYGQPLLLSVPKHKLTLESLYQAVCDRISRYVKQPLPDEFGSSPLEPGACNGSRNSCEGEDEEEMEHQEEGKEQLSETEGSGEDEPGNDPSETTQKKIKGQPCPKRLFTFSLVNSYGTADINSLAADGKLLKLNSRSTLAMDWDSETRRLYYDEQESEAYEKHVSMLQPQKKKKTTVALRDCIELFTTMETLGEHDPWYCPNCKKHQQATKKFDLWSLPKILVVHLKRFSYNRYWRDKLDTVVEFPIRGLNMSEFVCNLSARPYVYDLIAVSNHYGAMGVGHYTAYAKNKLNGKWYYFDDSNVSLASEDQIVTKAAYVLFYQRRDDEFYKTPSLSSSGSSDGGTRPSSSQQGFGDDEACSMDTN
Summary of the method: as §1

Measured: log2 ratio of Biotin-Ahx-Ub-VS probe labelling

CC(O)CC1CCN(C(=O)CCl)CC1 (stereo not given)
inactive: USP34 -0.0285 | USP36 -0.326 | USP38 -0.143 | USP39 -0.0644 | USP4 -0.0429
